± gives the standard deviation of the averaged measurements.

In the test the test system is Molm13. Kind of test: cell viability relative to DMSO control (bortezomib = 0%); higher = less growth inhibition. Particulars: 10 nM; 72 h. The procedure, abridged:
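Acute myeloid leukemia cells, 1000 per well in 50 µL, were incubated for 72 h on 384-well plates with 679 approved and investigational compounds, each at a single 10 nM dose. Viability was read by CellTiter-Glo luminescence. Values were expressed as percentages through per-plate linear regression against DMSO-treated (100%) and positive-control-treated (0%) cells.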
Usually cell viability stands for a read-out of living cells in per cent, often relative to untreated cells. `Cc1cc(CN2CCN(c3c(Br)cnc4nc(-c5ccc(N6CCN(C)CC6)cc5)[nH]c34)CC2)no1`: the cell viability worked out at 85.6 ± 1.8%.
In the case of `C[C@H](Nc1ncnc2nc[nH]c12)c1cc2cccc(Cl)c2c(=O)n1-c1ccccc1` [Duvelisib (IPI-145, INK1197)], the cell viability was 111 ± 14%.
Take `CS(=O)(=O)CCNCc1ccc(-c2ccc3ncnc(Nc4ccc(OCc5cccc(F)c5)c(Cl)c4)c3c2)o1` [Lapatinib]: the cell viability turned out to be 96.5 ± 5.9%.
The figure for `CC(C)=CCC[C@](C)(O)[C@H]1CC[C@]2(C)[C@@H]1[C@H](O)C[C@@H]1[C@@]3(C)CC[C@H](O)C(C)(C)[C@@H]3[C@@H](O[C@@H]3O[C@H](CO)[C@@H](O)[C@H](O)[C@H]3O[C@@H]3O[C@@H](C)[C@H](O)[C@@H](O)[C@H]3O)C[C@]12C` [Ginsenoside Rg2] is 94.4 ± 23%; for `O=C(O)c1ccc(Nc2ncc3c(n2)-c2ccc(Cl)cc2C(c2c(F)cccc2F)=NC3)cc1` it is 107 ± 1.3%; for `O=C1NCCc2[nH]c(-c3ccncc3)cc21` it is 115 ± 14%.
Turning to `Cc1[nH]c(/C=C2\C(=O)Nc3ccccc32)c(C)c1CCC(=O)O`, the cell viability was found to be 107 ± 18%.
Turning to `C=CC(=O)Nc1cccc(Nc2nc(Nc3ccc(N4CCN(C(C)=O)CC4)cc3OC)ncc2C(F)(F)F)c1` [Rociletinib (CO-1686, AVL-301)], the cell viability turned out to be 108 ± 10%.
The figure for `O=C1NC(=O)/C(=C/c2ccc3c(c2)OCO3)S1` is 96 ± 3%; for `O=C(COc1ccc(Cl)cc1)NC1CCC(NC(=O)COc2ccc(Cl)cc2)CC1` (stereo unspecified) it is 109 ± 1.8%.
Consider `Cn1cc(-c2ccc3c(c2)CCN3C(=O)Cc2cccc(C(F)(F)F)c2)c2c(N)ncnc21`, for which the cell viability was found to be 105 ± 4.7%.

The record behind these values is the supplement of paper PMC8699584.
